Laboratory results taken from PubChem BioAssay (NCATS).
Inconclusive results are not listed. The source made the active and inactive calls. Calls follow the shape of the dose curve; as a rule, active = well fitted inhibition curve with a large enough effect; inconclusive = small, poorly fitted or top-dose-only effect; inactive = flat fitted curve, though single readings scatter.

What was measured:
Experiment in all cases: qHTS profiling for inhibitors of Plasmodium falciparum proliferation (AID 504749); also: nearly all actives have a fitted effect of over 60% in size
Details in all cases: P. falciparum in erythrocytes, SYBR Green DNA, 72 h; series mostly up to 28.7 µM
[1] = system: CP215
In short: (§1)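 Parasite proliferation within erythrocytes, 72 h exposure. Endpoint: SYBR Green I fluorescence after overnight lysis at room temperature. Controls: 0.29 uM artemisinin, DMSO.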

[2] = system: CP217
In short: as §1

[3] = system: CP237
In short: as §1

[4] = system: CP238
In short: as §1

[5] = system: CP247
In short: as §1

[6] = system: CP250
In short: as §1

[7] = system: CP252
In short: as §1

[8] = system: CP256
In short: as §1

[9] = system: CP260
In short: as §1

[10] = system: CP262
In short: as §1

[11] = system: CP265
In short: as §1

[12] = system: CP266
In short: as §1

[13] = system: CP268
In short: as §1

[14] = system: CP269
In short: as §1

[15] = system: CP286
In short: as §1

[16] = system: CP291
In short: as §1

[17] = system: CP297
In short: as §1

[18] = system: CP305
In short: as §1

[19] = system: CP315
In short: as §1

[20] = system: CP325
In short: as §1

Measured: Potency
Potency is read from the fitted curve at half-maximal effect.

CCCc1cc(=O)[nH]c(=S)[nH]1
inactive: all assays above

O=C(O)c1cccc(-c2noc(-c3ccccc3F)n2)c1
inactive: all assays above

C=CCc1cc(OC)c(O)c(C(=O)NCCO)c1
not listed: [16]
inactive: all other assays above

O=c1oc2cc(O)ccc2s1
not listed: [6]
inactive: all other assays above

COc1cc2c(cc1OC)C1CC(=O)C(CC(C)C)CN1CC2 (stereo not given)
inactive: all assays above

C=C(c1ccc(C(=O)O)cc1)c1cc2c(cc1C)C(C)(C)CCC2(C)C
not listed: [9] | [15]
inactive: all other assays above

CCN(CC)CCOc1ccc(Cc2ccccc2)cc1
not listed: [5] | [9]
inactive: all other assays above

CCN(CCO)CCCC(C)Nc1ccnc2cc(Cl)ccc12 (stereo not given)
not listed: [15] | [16] | [17]
inactive: all other assays above

Cc1cc(=O)c2c(O)c3c(O)cc(=O)c4c3c3c(cc(O)c1c23)C(C)(C)C=4O
active: [1] 2.39 µM | [2] 0.891 µM | [3] 1.41 µM | [4] 1 µM | [5] 1.78 µM | [6] 1.41 µM | [7] 1.26 µM | [8] 1.58 µM | [9] 1.58 µM | [11] 1.58 µM | [14] 2.69 µM | [15] 1.58 µM | [16] 2.69 µM | [18] 3.38 µM

Cc1c(OCC(F)(F)F)ccnc1CS(=O)c1nc2ccccc2[nH]1 (stereo not given)
inactive: all assays above

CCC(C)(Oc1ccc(C2(c3ccc(OC(C)(CC)C(=O)O)cc3)CCCCC2)cc1)C(=O)O (stereo not given)
not listed: [9]
inactive: all other assays above

Clc1ccc(C(Cn2ccnc2)OCc2ccsc2Cl)c(Cl)c1 (stereo not given)
active: [1] 6.01 µM | [2] 5.01 µM | [3] 3.98 µM | [4] 10 µM | [5] 5.01 µM | [6] 11.2 µM | [7] 7.94 µM | [8] 10 µM | [9] 11.2 µM | [10] 13.5 µM | [11] 7.94 µM | [13] 12 µM | [14] 6.75 µM | [15] 7.08 µM | [16] 12 µM | [17] 3.79 µM | [18] 12 µM | [19] 15.1 µM | [20] 12 µM

CC(C)[C@H](N)C(=O)OCCOCn1cnc2c(=O)[nH]c(N)nc21
inactive: all assays above

CN(C)CCc1c[nH]c2ccc(Cn3cncn3)cc12
not listed: [6]
inactive: all other assays above

CCCCN(CCCC)CCC(O)c1cc2c(Cl)cc(Cl)cc2c2cc(C(F)(F)F)ccc12 (stereo not given)
active: [1] 0.0287 µM | [2] 0.0126 µM | [3] 0.0056 µM | [4] 0.0079 µM | [5] 0.0178 µM | [6] 0.0316 µM | [7] 0.0158 µM | [8] 0.141 µM | [9] 0.0063 µM | [10] 0.0181 µM | [11] 0.0316 µM | [12] 0.0907 µM | [13] 0.051 µM | [14] 0.0161 µM | [15] 0.0089 µM | [16] 0.0287 µM | [17] 0.0181 µM | [18] 0.0361 µM | [19] 0.051 µM | [20] 0.0287 µM

CC(S)C(=O)NCC(=O)O (stereo not given)
inactive: all assays above

Cc1ncc([N+](=O)[O-])n1CC(C)O (stereo not given)
not listed: [9] | [17]
inactive: all other assays above

Oc1ccc(OCc2ccccc2)cc1
not listed: [10] | [18]
inactive: all other assays above

Cc1cccc(C)c1OCC(=O)N[C@@H](Cc1ccccc1)[C@@H](O)C[C@H](Cc1ccccc1)NC(=O)[C@H](C(C)C)N1CCCNC1=O
active: [1] 6.01 µM | [2] 3.98 µM | [3] 2.82 µM | [4] 5.01 µM | [5] 7.08 µM | [6] 7.08 µM | [7] 4.47 µM | [8] 11.2 µM | [9] 3.98 µM | [10] 9.53 µM | [11] 5.01 µM | [13] 9.53 µM | [14] 6.75 µM | [15] 7.08 µM | [16] 13.5 µM | [17] 4.26 µM | [18] 13.5 µM | [19] 6.75 µM | [20] 13.5 µM

COc1ccc(C2(C#N)CCC(C(=O)O)CC2)cc1OC1CCCC1 (stereo not given)
not listed: [12]
inactive: all other assays above

COC1=C(OC)C(=O)C(CCCCCCCCCCO)=C(C)C1=O
not listed: [5]
inactive: all other assays above

CN1C(C(=O)Nc2ccccn2)=C(O)c2sccc2S1(=O)=O
inactive: all assays above

CNC[C@@H](O)[C@@H](O)[C@H](O)[C@H](O)CO
not listed: [12] | [20]
inactive: all other assays above

O=C(NCCO[N+](=O)[O-])c1cccnc1
not listed: [12]
inactive: all other assays above

Cn1c(NCCN(CCO)CCCc2ccc([N+](=O)[O-])cc2)cc(=O)n(C)c1=O
not listed: [5]
inactive: all other assays above

CCCCCCCCCCCCCCCCCCCCCCO
not listed: [16]
inactive: all other assays above

CN(C)c1ccc2nc3ccc(=[N+](C)C)cc-3sc2c1
active: [1] 0.12 µM | [2] 0.0891 µM | [3] 0.0126 µM | [4] 0.1 µM | [5] 0.141 µM | [6] 0.141 µM | [7] 0.0891 µM | [8] 0.0631 µM | [9] 0.0251 µM | [10] 0.019 µM | [11] 0.0891 µM | [12] 0.0757 µM | [13] 0.0379 µM | [14] 0.0849 µM | [15] 0.0126 µM | [16] 0.0536 µM | [17] 0.0675 µM | [18] 0.0213 µM | [19] 0.151 µM | [20] 0.0478 µM
